Sfp inh: inhibitors of Bacillus subtilis Sfp phosphopantetheinyl transferase | AID 1490 | 310,000 tested, 3.5% active | Q9F4F7 | Potency, µM, for inactives: largest response in the series, negative = inhibition, actives largely listed as inhibitors | Biochemical Sfp PPTase activity, qHTS;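 also: the enzyme is Sfp with the accession as filed and its product quenches rhodamine fluorescence; potency is read from the fitted curve at half-maximal effect; 0% = enzyme reaction without inhibitor and -100% = no enzyme wells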
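Buffer: 50 mM Hepes-Na pH 7.6, 10 mM MgCl2, 0.01% Nonidet P-40, 0.01% BSA. Enzyme 15 nM, pre-exposed to compound 15 min; substrates then added and fluorescence change tracked over 30 min.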
Coupling enz: inhibits coupling enzyme system, counter-screen for aldolase hits; activity change, negative = inhibition, % at 58.2 µM, hits read low; 290,000 tested, 0.67% active; AID 2472; coupling enzyme system counterscreen, AmpLite Red fluorescence; in the data active = activity change below about -30%
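Compounds tested against the coupling enzymes alone at 57.5 uM final; readout was AmpLite Red fluorescence (525/598 nm) after 20 min at RT.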
Tau fibril ThT: inhibitors of human tau fibril formation, thioflavin T binding; P10636; recombinant tau K18 P301L, heparin-induced fibrillization, ThT fluorescence; Potency, µM (series often up to 57.4 µM), for inactives: at the top dose activity, negative = inhibition, hits mostly inhibitors; 270,000 tested, 2.1% active; AID 1460; also: potency is read from the fitted curve at half-maximal effect; nearly all actives have a fitted effect of over 55% in size
Target sequence (P10636 561-689 P618L limits assumed): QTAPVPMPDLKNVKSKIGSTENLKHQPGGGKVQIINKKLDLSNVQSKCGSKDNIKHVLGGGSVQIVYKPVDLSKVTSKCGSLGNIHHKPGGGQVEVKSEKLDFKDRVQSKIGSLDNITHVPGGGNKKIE
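K18 P301L tau (15 uM + 0.24 uM Alexa 594-tagged), heparin 20 uM, NaOAc pH 7, 6 h 37 C; ThT 30 uM, 1 h RT, ex 450/em 510 nm.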
KDM4E inh: inhibitors of human JMJD2E histone demethylase; JMJD2E catalytic domain, FDH-coupled NADH fluorescence (FDH is formaldehyde dehydrogenase); 230,000 tested, 1.6% active; B2RXH2; Potency, µM (series often up to 57.1 µM), without a hit: at the highest dose activity change, negative = inhibition, actives largely listed as inhibitors; AID 2147; active = well fitted inhibition curve with a large enough effect, not every such curve was filed as active; inconclusive = small, poorly fitted or top-dose-only effect, or another doubt; inactive = no such curve, though single readings can be large or run the other way;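 also: potency is read from the fitted curve at half-maximal effect; 0% = wells with enzyme and -100% = buffer wells without enzyme; nearly all actives have a fitted effect of over 50% in size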
Target sequence (B2RXH2 1-337 limits assumed): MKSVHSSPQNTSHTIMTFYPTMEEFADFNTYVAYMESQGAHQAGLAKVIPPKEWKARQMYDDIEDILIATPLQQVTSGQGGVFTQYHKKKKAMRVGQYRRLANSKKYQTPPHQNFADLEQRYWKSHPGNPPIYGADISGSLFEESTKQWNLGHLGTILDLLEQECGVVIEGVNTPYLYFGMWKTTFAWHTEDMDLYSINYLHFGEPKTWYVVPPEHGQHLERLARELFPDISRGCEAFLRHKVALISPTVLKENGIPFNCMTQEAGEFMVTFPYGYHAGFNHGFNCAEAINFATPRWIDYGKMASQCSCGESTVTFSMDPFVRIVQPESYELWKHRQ
Tau fluor cs: counter-screen for tau fibril formation inhibitors | tau K18 P301L (four-repeat tau fragment) Alexa594 fluorescence, heparin fibrillization | Potency, µM (series often up to 57.7 µM), without a hit: at the highest dose activity change, negative = decrease | AID 1463 | 280,000 tested, 0.93% active; also: potency is read from the fitted curve at half-maximal effect; nearly all actives have a fitted effect of over 55% in size
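Human K18 P301L tau (15 uM unlabeled plus 0.24 uM Alexa 594-labeled, final) in 100 mM sodium acetate pH 7 was mixed with compound and 20 uM heparin and incubated 6 hr at 37 C.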
Tau fibril FP: inhibitors of human tau fibril formation. P10636. K18 P301L tau heparin fibrillization, Alexa594 FP, 6 h. 280,000 tested, 0.39% active. AID 1468. Potency, µM (titrated, usually from 57.7 µM), inactives show at the top dose activity, negative = inhibition, hits mostly inhibitors; also: potency is read from the fitted curve at half-maximal effect; nearly all actives have a fitted effect of over 55% in size
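Steps: dispense K18 P301L tau (15 uM plus 0.24 uM Alexa 594 tracer, final) in pH 7 sodium acetate; add compound; add heparin (20 uM final); incubate 6 hr, 37 C; add ThT (30 uM final); after 1 hr ambient, read FP.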
Active calls of the source: *; ? = inconclusive; . = no result given; [ ] = remark or other dose. The list is not random: actives were taken first. Their share in the collection is about 5.3%. Unless noted, calls follow the shape of the dose curve; as a rule, active = well fitted curve in the direction sought with a large enough effect; inconclusive = small, poorly fitted or top-dose-only effect, or another doubt; inactive = no such curve, though single readings can be large; an effect the other way counts as inactive or inconclusive. Unless noted, % is scaled to controls: 0 for no effect and ±100 for the full control effect.

SMILES	Sfp inh	Coupling enz	Tau fibril ThT	KDM4E inh	Tau fluor cs	Tau fibril FP
CCN(CC)c1ccc(NC(=O)c2sc3nc4c(cc3c2N)CN(C)CC4)cc1	.	.	1.3µM*	.	?	?
CCc1nc2ccc(C(=O)NCc3ccc(OC)c(OC)c3)cc2nc1CC	.	.	-1%	.	-9%	-6%
Cc1ccc(S(=O)(=O)NCCOC(=O)Nc2sc(=S)n(C)c2C)cc1	56µM*	0	?	6%	-14%	2%
COC(=O)c1cc2oc(C)cc2n1CC(=O)N(C)c1ccccc1	?	2	-8%	-4%	0%	2%
S=c1[nH]nc(-c2ccccn2)n1/N=C/c1ccc(Cl)cc1	11%	5	-7%	5%	-6%	-1%
CC(C)C(=O)Nc1nc(-c2ccc([N+](=O)[O-])cc2)cs1	12%	-6	-14%	7%	-3%	4%
COC(=O)c1nnc(C(=O)NCc2ccccc2)c2[nH]c3ccccc3c12	-1%	3	-3%	6%	-12%	?
COC(=O)c1sc2nc(-c3ccccc3)nc(N3CCN(C)CC3)c2c1C	50µM*	-1	-12%	?	-18%	-3%
CC(=O)Nc1cc(NC(C)=O)c(N=Nc2ccccc2)cc1C	-2%	1	.	-2%	?	12%
CCOc1ccc(S(=O)(=O)NCc2ccccc2Cl)cc1C(N)=O	-15%	-37*	-23%	-6%	-24%	-4%
CCCn1c(-c2ccc(F)cc2)nc2c(NCCN(C(C)C)C(C)C)nc(C)nc21	17%	1	-7%	?	-1%	7%
COC(=O)C1=C[C@@H](C(=O)OC)C2C3=C(C(=O)[C@@]2(C)NC(=O)c2ccccc2)[C@H](C)n2c(=O)n(-c4ccccc4)c(=O)n2[C@@H]3C1 (stereo partly specified)	4%	2	.	.	.	.
COc1cccc(NC(=O)CSc2nc(-c3ccccc3Cl)nc3c2Cc2c(CO)cnc(C)c2O3)c1	.	.	-2%	.	-15%	-12%
CN1c2cccc3cccc(c23)N(C)C1(C)C	-23%	-33*	?	?	?	-6%
COc1cccc(C(NC(=O)c2ccccc2F)NC(=O)c2ccccc2F)c1	?	2	-4%	-2%	-4%	1%
Cc1ccccc1C1=CCN(c2ncc(NC(=O)c3ccc(Cl)cc3)cc2C(=O)O)CC1	.	.	14µM*	.	-28%	?
C/C(=N\NC(=O)c1cc([N+](=O)[O-])cc([N+](=O)[O-])c1)c1ccco1	35µM*	-7	20%	-4%	15%	-8%
CC(=O)OCCNc1cc(N2CCN(C)CC2)c2noc3c2c1C(=O)c1ccccc1-3	4%	-26	28µM*	-20%	?	?
Cc1ccc(-n2ncc3c(N4CCN(Cc5ccccc5)CC4)ncnc32)cc1C	.	.	?	.	-20%	8%
O=C(NCCc1ccccc1)C(=O)NCC(c1ccc2c(c1)OCO2)N1CCOCC1 (stereo unspecified)	.	.	8%	.	4%	2%
CCOc1ccc(CNS(=O)(=O)c2ccc3[nH]c4c(c3c2)CCCC4)cc1OC	.	.	-24%	.	?	5%
COc1ccc(/C=C/c2cc(C(F)(F)F)[nH]c(=O)n2)cc1OC	17%	-2	11%	?	14%	-4%[2.34 µM]
C=CCNc1nc2c3ccccc3n(C(C)=O)c2s1	79µM*	-23	28µM*	?	?	?
CCN1CCc2c(sc(NC(=O)c3ccc(S(=O)(=O)N4CCCC(C)C4)cc3)c2C(=O)OC)C1 (stereo unspecified)	.	.	-2%	.	-12%	-8%
Cc1ccc(C)c(CSc2cn(CCNC(=O)c3cccs3)c3ccccc23)c1	.	.	?	.	8.9µM*[quencher]	-12%
SMILES	Sfp inh	Coupling enz	Tau fibril ThT	KDM4E inh	Tau fluor cs	Tau fibril FP
CNC1C(O)C(OC2C(N)CC(N)C(OC3OC(CN)=CCC3N)C2O)OCC1(C)O (stereo unspecified)	14%	.	.	.	.	.
CC(C)(C)OC(=O)N/N=C/c1ccc(N2CCOCC2)s1	-8%	3	?	?	-16%	0%
CN1CCN(CC(=O)n2c3c(c4ccccc42)CCCC3)CC1	-1%	-47*	-16%	-3%	-7%	3%
Cc1cc(=O)[nH]c(-n2[nH]c(C)cc2=O)n1	22µM*	-2	-12%	-12%	-6%	-8%
Clc1nnc(NN=C2CCCC2)c2ccccc12	50µM*	0	25µM*	?	?	-12%
COc1ccc(CNc2nc(NCc3ccc(OC)cc3)c3ncn(C4CCCCC4)c3n2)cc1	1%	-2	.	.	.	.
CCCC[n+]1ccn(-c2nc3ccccc3nc2[N-]S(=O)(=O)c2ccc(Cl)cc2)c1	-8%	0	.	?	-20%	-3%
Cc1ccccc1NC(=O)c1c(C)[nH]c(=S)c(C#N)c1-c1ccco1	56µM*	1	-18%	-14%	-3%	-3%
O=C(COC(=O)c1ccccn1)Nc1nc(-c2cccc([N+](=O)[O-])c2)cs1	-13%	2	.	-3%	-56%	-5%
COCCNC(=S)NNc1ccccc1[N+](=O)[O-]	10µM*	-2	?	-13%	-29%	0%
CCCCN(CCCC)S(=O)(=O)c1ccc(NC(=O)c2ccc([N+](=O)[O-])cc2Cl)cc1	14%	-2	-3%	2%	?	?
CCOc1ccccc1NC(=O)C1CCCN1S(=O)(=O)c1ccc2nc(-c3ccccc3)[nH]c2c1 (stereo unspecified)	.	.	4%	.	10µM*[quencher]	?
COc1cccc(CN2CCNC(=O)C2CC(=O)NCCc2nc(C)c(C)s2)c1OC (stereo unspecified)	45µM*	-4	-12%	-18%	3%	2%
Nc1cccn2c(-c3ccc(Cl)c(Cl)c3)cnc12	-17%	3	13µM*	20µM*	?	-6%
COC(=O)c1ccccc1C[C@]1(C(=O)OC)C=C[C@H](C)[C@@H](c2ccccc2)N1C(=O)C(F)(F)F	-19%	2	-3%	-3%	-10%	-4%
COc1ccc(CCNc2nc(C)nc3c2oc2ccccc23)cc1OC	28µM*	1	?	0%	-10%	-5%
CCOC(=O)C1=C(N)n2c(s/c(=C/c3ccco3)c2=O)=C(C(=O)OC)C1c1ccco1 (stereo unspecified)	16µM*	-6	14µM*	?	-26%	-18%
COc1cccc(/C=C/c2nc(C#N)c(N3CCCCC3)o2)c1	.	.	?	.	?	8%
COc1cc(/C=C\C(=O)N2CCC=CC2=O)cc(OC)c1OC	15%	-1	.	-4%[25.5 µM]	.	.
O=[N+]([O-])c1cc(S(=O)(=O)N2CCCCCC2)ccc1F	-2%	15	16µM*	-3%	?	-7%
O=C(CSc1ncccn1)NC(=O)NCc1ccco1	-8%	1	-11%	2%	-6%	-11%

Bioassay records: PubChem, National Center for Advancing Translational Sciences (NCATS)
